The supplement of paper PMC13380429

What follows are compounds tested on Vero E6 infected with SARS-CoV-2 (assay: morphology score (similarity to uninfected cells); higher = more like uninfected cells). Settings: 24 h.

SMILES | morphology score
CC(C)(CC(=O)N1CCCC1)NCC(=O)N1C[C@@H](F)C[C@H]1C#N (10 µM) | 0.0148
Cc1ccc(NC(=O)Nc2cc(C(F)(F)F)ccc2F)cc1Nc1ccc2c(c1)NC(=O)/C2=C\c1ccc[nH]1 (10 µM) | 0.567
CCCCCCCCCCC(CO)CCCCCCCC (stereo unspecified) [2-octyldodecan-1-ol] (10 µM) | 0.0425
Cc1ccc(S(=O)(=O)OCC(=O)Nc2ccc(C(=O)O)c(O)c2)cc1 [STAT3-inhibitor-VI] (10 µM) | 0.0369
COc1ccccc1N1CCN(CCN2C(=O)c3ccccc3C(C)(C)C2=O)CC1 (10 µM) | 0.213
CN(C)CCOC(=O)COc1ccc(Cl)cc1 [meclofenoxate] (10 µM) | -0.0664
CC(=O)[C@]1(N)Cc2c(O)c3c(c(O)c2[C@@H](O[C@H]2C[C@H](O)[C@H](O)CO2)C1)C(=O)c1ccccc1C3=O [amrubicin] (0.833333 µM) | 0.065
Cc1ccc(OC[C@@H](O)[C@H](C)NC(C)C)c2c1CCC2 (racemic) (10 µM) | -0.0205
NNc1nncc2ccccc12 [hydralazine] (10 µM) | -0.0789
COc1ccc(-c2cc(=O)c3c(O)cc(O[C@@H]4O[C@H](CO[C@@H]5O[C@@H](C)[C@H](O)[C@@H](O)[C@H]5O)[C@@H](O)[C@H](O)[C@H]4O)cc3o2)cc1O [diosmin] (10 µM) | -0.119
O=C(NC1CCN(CCCCC2(C(=O)NCC(F)(F)F)c3ccccc3-c3ccccc32)CC1)c1ccccc1-c1ccc(C(F)(F)F)cc1 [lomitapide] (0.833333 µM) | 0.223
